# Source: PubChem (Broad Institute)
# LGR2 antag = inhibitors of bursicon-induced LGR2 CRE-luciferase signal, primary screen, cell-based, HEK293, CRE-luciferase reporter, bursicon stimulation; bursicon-stimulated, 4 h; inhibition, % at 9.99 µM; hit rate 0.35% among 380,000; AID 720647, 2013;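 active means drop in luminescence signal, shown as inhibition above about 50% in the replicate tests, limit read from the data, passing the limit was not always enough; inconclusive means probably only some replicates passing the limit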;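 further: agonist challenge used bursicon conditioned medium at about half maximal strength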
# CFTR F508del cor = F508del CFTR correction, initial screen, CFBE line, single point; activity (quench increase), % at 7.58 µM; CFBE cells, YFP halide quenching; stimulated with forskolin plus potentiator P3; % fluorescence drop versus neutral controls; hit rate 0.36% among 350,000;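 active means mean added fluorescence quench of at least 8% versus neutral control, with both replicates also reaching 8%; inconclusive means only one of the mean or replicate conditions met; inactive means mean below 8% and not both replicates reaching 8%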;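 further: cells transiently co-express mutant CFTR-F508del with the halide-sensitive YFP; corrector assay measuring rescue of mutant channel to the surface after 24 h compound exposure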
# PAX8 inh HTS = inhibitors of PAX8-driven TPO luciferase reporter, primary screen, RMG-I cells, single concentration; hit rate 1.2% among 360,000; inhibition, % at 12.6 µM; SteadyGlo, 24 h;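 active means mean replicate inhibition at least 60% with every replicate also reaching 60%; inconclusive means only one of the two criteria is met; inactive means mean below 60% and not all replicates reaching 60%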;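 further: luciferase light reporting Pax8 driven TPO promoter activity; plate controls were median of neutral control wells for no effect and mitoxantrone controls for full effect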
# EWS-Fli block = EWS/Fli-driven NR0B1 reporter inhibitors, primary screen, A673 cells, NR0B1 luciferase, luminescence, MLPCN library; viability-normalised; inhibition, % at 12.6 µM; hit rate 0.67% among 350,000;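 active means mean inhibition of at least 50% after viability correction, with every replicate also passing that limit; inconclusive means mean reaches 50% but only one of two replicates passes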;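 further: firefly luciferase signal divided by Alamar Blue viability fluorescence both relative to DMSO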
# * = called active by the depositor; ? = inconclusive; / = not tested or not shown. Only some compounds are listed: those with a hit (about 1.8% of all), similar ones and a draw of the others.
SMILES,LGR2 antag,CFTR F508del cor,PAX8 inh HTS,EWS-Fli block
CC(=O)c1ccc2c(c1)C1C(Cl)C(Sc3ccccc3[N+](=O)[O-])CC1C(c1ccccc1[N+](=O)[O-])N2 (stereo not given),/,/,63*,/
BrCC(Br)C1CCC(Br)C(Br)C1 (stereo not given),-9,2,/,0
CN1C(=O)C(c2ccc([N+](=O)[O-])cc2[N+](=O)[O-])C(=O)N(C)C1=O,8,2,-2,-5
COc1cc(C2c3cc4c(c(O)c3CC3COC(=O)C32)OCO4)cc(OC)c1OC (stereo not given),7,5,88*,44
CNc1ccc2nc3ccccc3[n+](C)c2c1,-7,-3,65*,-13
Cc1ccc(OCCOc2cccc(C=C3C(=O)NC(=O)NC3=O)c2)c(C)c1,77*,-3,38,?
CCCNC(=O)N1[C@H]2CC[C@@H]1C(C(=O)OC)=C(c1ccccc1)C2,-3,1,5,0
COC(=O)C1=C(c2cccc(OCc3ccccc3)c2)C[C@@H]2CC[C@H]1N2C(=O)NCc1cc(C)oc1C(F)(F)F,7,4,63*,5
COc1ccc(OC(=O)N(C)C[C@@H]2OCc3cnnn3CCCC(=O)N([C@H](C)CO)C[C@@H]2C)cc1,3,3,-15,-12
COC(=O)C1=C(c2ccc(OCc3ccccc3)cc2)C[C@@H]2CC[C@H]1N2C(=O)NCc1ccccc1,10,1,15,2
CN1/C(=C\C=C2C(=O)NC(=O)NC2=O)C(C)(C)c2ccccc21,6,?,-1,7
CCOC(=O)c1cc2ccccc2n1C1CCN(Cc2ccccc2)CC1,15,0,-19,-2
CN(C)CC(C(=O)Cc1ccccc1)c1ccccc1 (stereo not given),16,-2,104*,25
COc1cc2c(cc1/C=C/[N+](=O)[O-])OCO2,103*,-6,37,19
COC(=O)C1=C(c2ccc(OCc3ccccc3)cc2)C[C@@H]2CC[C@H]1N2C(=O)NCc1ccc(C(C)(C)C)cc1,14,0,86*,30
CC(=O)O[C@H]1C[C@@H]2OC3C=C(C)CCC3(C)[C@@]1(C)[C@@]21CO1 (stereo not given in full),102*,0,110*,27
COc1ccc(C#Cc2ccc([C@@H]3[C@H](CO)N4CCCCN(C(=O)Cc5cccnc5)C[C@@H]34)cc2)cc1,-7,-4,-4,-1
O=C(NC(=C(Cl)Cl)P(=O)(c1ccccc1)c1ccccc1)c1ccccc1,1,-1,108*,2
COC(=O)C1=C(c2ccc(OCc3ccccc3)cc2)C[C@@H]2CC[C@H]1N2C(=O)NCc1ccc([N+](=O)[O-])cc1,10,-1,68*,10
COC(=O)C1=C(c2ccc(F)cc2OCc2ccccc2)C[C@@H]2CC[C@H]1N2C(=O)NCc1ccc(F)cc1,12,-1,7,8
COc1cc(C2c3cc(O)c(OC)cc3CC3C(=O)OCC32)ccc1O (stereo not given),-3,-1,/,-8
C[C@]12CC[C@H](OC(=O)CCC(=O)O)CC1=CCC1C2CC[C@@]2(C)C1CC[C@@H]2OC(=O)CCC(=O)O (stereo not given in full),/,0,-2,0
Cn1cc(C(=O)OCC(=O)NC2(C#N)CCCC2)c2ccccc21,-6,-3,-4,0
CCN1/C(=C/C=C/C2=[N+](CC)c3ccccc3C2(C)C)C(C)(C)c2ccccc21,55*,-13,106*,59*
Cc1nc(C)c(C(=O)NN=Cc2ccc(N(CCCl)CCCl)cc2)s1,4,8.7*,-20,12
SMILES,LGR2 antag,CFTR F508del cor,PAX8 inh HTS,EWS-Fli block
CC1(C)OC(c2ccccc2)=C/C(=C/C=C2C(=O)NC(=O)NC2=O)O1,7,14*,7,10
C[n+]1c2ccccc2nc2ccc(NCCO)cc21,6,-4,-38,-92
Cc1c(C=C2C(=O)NC(=O)NC2=O)c(=O)n(-c2ccccc2)n1C,-6,2,4,4
COC(=O)C1=C(c2cccc(OCc3ccccc3)c2)C[C@@H]2CC[C@H]1N2C(=O)NCc1cccc(C(F)(F)F)c1,9,1,37,18
CN(C)C1C(=O)C(C(N)=O)=C(O)C2(O)C(=O)C3=C(O)c4c(O)cccc4C(C)(O)C3C(O)C12 (stereo not given),-2,-4,11,2
O=C1NC(=O)C(=Cc2c(Cl)cccc2Cl)C(=O)N1,-9,8.7*,7,2
COC(=O)C1=C(c2ccc(F)cc2OCc2ccccc2)C[C@@H]2CC[C@H]1N2C(=O)NCc1ccc(C)cc1,13,-2,102*,2
COc1cc(C2c3cc4c(cc3CC3COC(=O)C32)OCO4)cc(OC)c1OC (stereo not given),-2,3,/,57*
N#Cc1ccc2nc(-c3ccc(CN4CCC(n5c(=O)[nH]c6ccccc65)CC4)cc3)c(-c3ccccc3)nc2c1,15,2,91*,7
Fc1ccc(NC(=S)N2Cc3ccccc3-n3nncc3C2)cc1,0,0,7,-3
CCN(CCCl)c1cc(CN(C)C)cc(NC(=O)c2ccc(C(=O)Nc3cc(CN(C)C)cc(N(CC)CCCl)c3)cc2)c1,95*,-1,108*,60*
CS(=O)(=O)CCN1CC2CCCC(C2)C1,7,-2,10,7
O=P(Oc1ccc(Cl)cc1)(N1CC1)N1CC1,-4,-3,-8,11
O=C(c1ccccc1)C(CN1CCCC1)c1ccccc1 (stereo not given),?,/,100*,/
CC(=O)c1ccc2c(c1)C1C(Cl)C(Sc3ccccc3[N+](=O)[O-])CC1C(c1ccccc1)N2 (stereo not given),/,/,22,/
C=C1C(=O)O[C@@H]2C[C@@H](C)[C@@H]3C4OC4C(=O)[C@@]3(C)[C@@H](O)[C@H]12 (stereo not given in full),85*,-5,104*,73*
CC(=O)OC1CC2OC3C=C(C)CCC3(C)C1(C)C21CO1 (stereo not given),104*,-9,/,43
Cc1cccc2nc(-c3ccccc3)c(-c3ccc(CN4CCC(n5c(=O)[nH]c6ccccc65)CC4)cc3)nc12,4,0,33,3
O=C(O)[C@H]1[C@H](CO)[C@H]2Cn3c(ccc(-c4ccccc4)c3=O)[C@@H]1N2C(=O)C1CCCCC1,3,-1,-2,0
O=P(Oc1ccc(-c2ccccc2)cc1)(N1CC1)N1CC1,/,9.9*,-15,18
Cc1cc(O)c2c(c1)OC(C)(C)C1=C2CC(C)CC1 (stereo not given),15,-1,11,16
COC(=O)C1=C(c2ccc(F)cc2OCc2ccccc2)C[C@@H]2CC[C@H]1N2C(=O)NC1Cc2ccccc2C1,12,-2,89*,10
CC12CC(=O)C3C(CCC4CC=CCC43C)C1CCC2=O (stereo not given),12,-4,-10,3
